High-throughput results as filed in PubChem BioAssay.
Rows were chosen to be rich in hits. Some 4.1% of all compounds tested hit in one or more screens of this group.
Vc quorum ag: inducers of Vibrio cholerae quorum light production without autoinducers, primary screen, BH1578 luxS cqsA deficient, single point | V. cholerae BH1578 lux reporter, luminescence, 6 h | activation, % at 18.7 µM | 0.16% of 350,000 active; in the data active = activation mostly above about 9.7%, no sharp cut-off
GDH-TPI counter: GDH-TPI coupling enzyme inhibitors, primary screen, artefact control for M. tuberculosis FBA inhibitor project, biochemical, absorbance, full deck; GDH-TPI coupled enzyme counterscreen, NADH absorbance; inhibition, % at 4.8 µM; 1.2% of 360,000 active; AID 588335, 2011; in the data active = inhibition above about 30%;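 note: 0% = DMSO wells and 100% = wells lacking the enzyme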
Rv3671c inh: Rv3671c serine protease inhibitors, primary screen, biochemical, fluorescence polarization, M. tuberculosis H37Rv. P9WHR9. inhibition, % at 5.96 µM. 0.048% of 320,000 active; in the data active = inhibition above about 38%;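 note: extracellular domain of Rv3671c used as enzyme; 0% = enzyme with DMSO and 100% = no enzyme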
Target sequence (P9WHR9 whole entry, looked up, the tested form may be a part): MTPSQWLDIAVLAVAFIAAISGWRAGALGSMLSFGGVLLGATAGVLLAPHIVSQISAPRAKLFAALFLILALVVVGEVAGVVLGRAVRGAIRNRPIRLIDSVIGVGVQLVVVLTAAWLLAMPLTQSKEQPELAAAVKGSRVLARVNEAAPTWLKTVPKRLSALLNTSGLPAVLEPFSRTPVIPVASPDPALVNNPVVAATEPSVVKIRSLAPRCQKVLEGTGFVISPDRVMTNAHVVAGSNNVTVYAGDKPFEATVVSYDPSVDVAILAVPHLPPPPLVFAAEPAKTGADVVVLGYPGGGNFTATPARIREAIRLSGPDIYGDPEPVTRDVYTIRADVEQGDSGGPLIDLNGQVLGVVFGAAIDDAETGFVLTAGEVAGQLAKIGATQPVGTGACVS
Mtb UGM inh: M. tuberculosis UGM enzyme inhibitors, primary screen, biochemical, fluorescence polarization, single point; AID 504406, 2011; 0.06% of 320,000 active; purified UGM, fluorescence polarization probe displacement; inhibition, % at 10 µM; in the data active = inhibition above about 10%, passing the limit was not always enough
RecA intein inh: Mtb RecA intein splicing inhibitors, primary screen, biochemical, fluorescence, HTS; inhibition, % (no concentration beside the values); Protein RecA (Mycobacterium tuberculosis (strain ATCC 25618 / H37Rv)), P9WHJ3; 0.75% of 290,000 active; cell-free RecA intein splicing; in the data active = inhibition above about 30%;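 note: 0% = vehicle wells and 100% = reference inhibitor control wells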
FBA Mtb inh: Mtb FBA enzyme inhibitors, primary screen, biochemical, fluorescence, strain H37Rv; Fructose-bisphosphate aldolase (Mycobacterium tuberculosis (strain ATCC 25618 / H37Rv)), …; purified M. tuberculosis FBA, fluorescence read-out; inhibition, % at 1 µM; 2.3% of 360,000 active; AID 588726, 2011; in the data active = inhibition above about 27%;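 note: 0% = vehicle and 100% = reference inhibitor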
Starred values were filed as active, the others as inactive; i = inactive; x = no result shown; + = active, no number.

SMILES	Vc quorum ag	GDH-TPI counter	Rv3671c inh	Mtb UGM inh	RecA intein inh	FBA Mtb inh
COc1cccc(NC(=S)/C(=C(\[O-])c2ccc(C)c([N+](=O)[O-])c2)[n+]2ccccc2)c1	i	10	-8	1	37*	-11
CCOc1ccc(CN2CCN(Cc3nc(C(C)C)cs3)CC2CCO)cc1 (centres undefined)	x	x	4	2	1	x
Cc1cccc(N2C(=O)NC(=O)/C(=C/c3cc4c(cc3[N+](=O)[O-])OCO4)C2=O)c1	i	5	6	11*	-21	13
CC(=O)Oc1ccc2cc(-c3ccccc3)c(=O)oc2c1	i	6	-9	0	-145	158*
COc1ccc(S(=O)(=O)Nc2nc3ccccc3nc2NCC2CCCO2)cc1 (centres undefined)	0	25	1	5	-1	27*
C=CC[C@@H](Cc1ccc(F)cc1)C(=O)OC[C@@H]1CCCN1C(=O)[C@H](CC=C)CC(=O)N(CCO)Cc1ccccc1	i	12	2	3	x	-1
Cc1cc(-n2c(=O)c(C#N)cc3c(=O)n4ccccc4nc32)no1	i	11	1	2	-441	+
COc1cc(NC(=S)NC(=O)C(C)C)ccc1NC(=O)c1cc2ccccc2o1	0	14	4	0	0	4
O=C(c1cc(-c2ccncc2)nc2ccccc12)N1CCCC(C(F)(F)F)C1 (centres undefined)	-1	7	x	x	x	0
Cn1cc(C=C2C(=O)NC(=O)NC2=O)c2ccccc21	i	6	8	8	0	-12
CNS(=O)(=O)c1cccc(C(=O)OCC(=O)Nc2ccc(-c3nc4ccc(C)cc4s3)cc2)c1	0	23	-35	3	-1	29*
COc1ccc(-c2cc(=Nc3ccc(C(=O)O)cc3)c3cc(C)ccc3o2)cc1	0	9	-14	4	3	+
c1cc(-c2cccs2)nc(-c2cccs2)c1	-1	5	0	-2	x	1
Cc1cc(C)cc(NC(=O)COC(=O)Cc2ccccc2F)c1	i	-2	7	x	x	-1
CCOP(=O)(OCC)c1nc(-c2ccc(OC)cc2)oc1N1CCOCC1	0	11	5	-2	-2	174*
CCCNc1oc(-c2cccc3ccccc23)nc1C#N	i	20	11	1	x	148*
CCCCn1nc2cc(C(=O)NCC34CC5CC(CC(C5)C3)C4)ccc2c1OCC	i	10	-7	1	-1	21
CCN(CC)C(=O)C1=C(C)N(Cc2ccc(OC)cc2)C(=O)C(CC(=O)NC2CC2)C1 (centres undefined)	-1	3	x	x	x	5
CCOC(=O)CSc1ccc(-c2nc3cc(C)c(C)cc3[nH]2)cn1	0	23	-4	0	2	24
O=C(CSc1nnc(NC(=O)c2ccco2)s1)NC1CCCC1	-2	40*	-7	0	-1	-3
CC(=O)n1cc(/C=N/NC(=O)c2ccc([N+](=O)[O-])cc2)c2ccccc21	0	32*	2	1	2	-2
O=c1[nH]nc(N/N=C/c2ccccc2OC(F)F)c(=O)[nH]1	i	42*	-1	0	-11	3
CC(C)N(Cc1nc(-c2ccc(Cl)cc2)no1)C(=O)C12CC3CC(CC(C3)C1)C2	4	2	1	-3	3	3
COc1cccc(/C=C2\Oc3cc(OCC(=O)N4CCCC4)ccc3C2=O)c1OC	-3	29	-7	-2	0	5
Cc1ccccc1OCC(=O)Nc1ccc(N2CCN(C(=O)c3ccco3)CC2)cc1	0	-3	12	1	0	0
SMILES	Vc quorum ag	GDH-TPI counter	Rv3671c inh	Mtb UGM inh	RecA intein inh	FBA Mtb inh
Cc1cc(C(=O)c2cnc(/N=C/N(C)C)s2)cc(C)c1O	1	19	2	-1	-6	-5
Cc1ccc(S(=O)(=O)c2c(N)n(CC3CCOC3)c3nc4ccccc4nc23)cc1 (centres undefined)	-11	22	-4	0	-15	+
CCc1nc2ccc(C(=O)NCCCN3CCCC3=O)cn2c1N(C)C(=O)COc1ccccc1	i	7	x	x	x	5
CN(C)S(=O)(=O)c1cccc(NC(=S)N/N=C/c2ccco2)c1	-4	52*	6	0	0	4
O=C1N=C(N2CCCCC2)S/C1=C\c1ccccc1F	0	45*	6	-2	-1	-2
CCn1c(COc2ccc(C)cc2)nnc1SCC(=O)Nc1cc(OC)ccc1OC	29*	3	3	1	0	0
CN(C)CCNc1ncnc2c1ncn2[C@H]1CN(CCc2ccccc2)C[C@@H](CO)O1	-5	8	x	x	x	4
C(=C\c1ccccc1)/C=N/Nc1nc2ccccc2[nH]1	0	39*	16	-1	1	0
COc1cc(NC(=O)COC(=O)CNC(=O)C23CC4CC(CC(C4)C2)C3)cc(OC)c1	i	12	7	4	x	1
Nc1ccc2nc[nH]c2c1	x	-4	-6	-5	49*	3
Clc1ccc2oc(-c3cccnc3)nc2c1	i	2	1	1	0	5
Oc1ccccc1-c1ccn[nH]1	0	0	-1	3	x	0
COc1ccc(CCN2CC(C(=O)NCCc3cccc(F)c3)CCC2=O)cc1 (centres undefined)	0	-4	x	x	2	1
CCOC(=O)c1sc(NC(=S)NC(=O)c2ccco2)nc1C	0	35*	-11	0	0	1
CCS(=O)(=O)c1nc(S(=O)(=O)c2ccc(C)cc2)c(N2CCCCCC2)s1	i	17	x	x	x	-2
O=C(O)COc1ccccc1/C=C1\SC(=S)N(/N=C/c2ccccc2O)C1=O	0	24	-4	2	-2	-6
COc1ccccc1Oc1c(C)oc2c(CN3CCOCC3)c(O)ccc2c1=O	-1	21	8	0	-2	181*
O=c1cnnc(N/N=C/c2ccc3c(c2)OCO3)[nH]1	0	44*	3	0	-4	2
COc1ccc(C(=O)NC2CCN(S(=O)(=O)c3ccc(C)cc3)CC2)cc1	0	7	-3	4	x	2
C[C@@H]1CCCCO[C@@H](CN(C)C(=O)c2ccccc2)[C@@H](C)CN([C@H](C)CO)C(=O)c2cc(N(C)C)ccc2O1	i	-6	x	x	x	-2
O=C(O)c1ccc2cc(-c3ccccc3)[nH]c2c1	i	23	-5	2	-1	+
